# Source: PubChem BioAssay
# This is a sample that favours compounds with a hit; in the whole collection about 2.7% have one here.
# HepG2 viability = HepG2 cytotoxicity, counter-screen for TGF-b inhibitors. Potency, µM (titrated, usually from 46.1 µM), without a hit: top-dose activity change, negative = cytotoxicity, hits mostly cytotoxic. HepG2 CAGA-GFP viability, ATP luminescence, 18 h. AID 588856. 410,000 compounds, 0.76% hits
#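 CellTiter-Glo luminescence gave cytotoxicity after 18 hours at 37 degrees C. The cells were HepG2 CAGA-GFP in 1% FBS DMEM, stimulated with 500 pg/mL TGF-beta after compound addition. %Activity was normalised to no-cell wells (complete cell-killing) and DMSO (no toxicity), and curves were fitted and classified.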
# S2 tox = viability counter-screen for ATXN expression inhibitors | S2 cells (HEK-293 line with an ATXN2-luciferase reporter) viability, CellTiter-Fluor protease fluorescence, 24 h | Potency, µM (series often up to 56.7 µM), hits mostly cytotoxic | 400,000 compounds, 0.49% hits | AID 651635; further: nearly all actives have a fitted effect of over 40% in size
# 12-LOX inh = blocks human arachidonate 12S-lipoxygenase | purified 12hLO, xylenol orange hydroperoxide absorbance | Potency, µM (doses to about 108 µM), for inactives: top-dose activity change, negative = inhibition, most hits filed as inhibitors | 580,000 compounds, 1.1% hits | AID 1671190; further: on the % scale 0 is the no-effect control and ±100 the full control effect
# Target sequence (P18054 whole entry, looked up): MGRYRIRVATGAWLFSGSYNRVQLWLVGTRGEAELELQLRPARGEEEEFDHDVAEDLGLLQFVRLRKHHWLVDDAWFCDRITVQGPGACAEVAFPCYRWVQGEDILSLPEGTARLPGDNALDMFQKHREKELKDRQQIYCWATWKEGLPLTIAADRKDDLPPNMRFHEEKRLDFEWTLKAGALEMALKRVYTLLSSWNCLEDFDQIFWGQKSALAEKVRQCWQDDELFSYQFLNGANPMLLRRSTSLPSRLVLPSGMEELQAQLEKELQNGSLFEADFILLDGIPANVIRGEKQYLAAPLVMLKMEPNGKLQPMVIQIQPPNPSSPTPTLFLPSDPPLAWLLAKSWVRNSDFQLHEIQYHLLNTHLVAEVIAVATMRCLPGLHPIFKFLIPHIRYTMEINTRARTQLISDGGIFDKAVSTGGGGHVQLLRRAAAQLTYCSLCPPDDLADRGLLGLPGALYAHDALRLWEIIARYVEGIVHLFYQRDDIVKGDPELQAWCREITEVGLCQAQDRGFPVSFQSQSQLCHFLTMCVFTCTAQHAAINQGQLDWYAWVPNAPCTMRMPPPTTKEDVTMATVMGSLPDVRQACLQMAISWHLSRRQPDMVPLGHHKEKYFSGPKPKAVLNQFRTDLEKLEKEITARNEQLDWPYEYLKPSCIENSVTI
#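 Purified human 12hLO (150 nM final) in 25 mM Hepes, 0.01% Triton X-100, pH 7.0 was preincubated 15 min at room temperature with compound. Then 40 uM arachidonic acid was added, 30 min. Hydroperoxide was read by Fe-XO absorbance ratio 573/405 nm.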
# ATXN2 expr inh = reduces ATXN2 reporter expression in HEK-293 cells | Potency, µM (top dose mostly 57 µM), without a hit: top-dose activity change, negative = inhibition, actives largely listed as inhibitors | 360,000 compounds, 0.72% hits | AID 1745845 | HEK-293 ATXN2-luciferase reporter, luminescence, 24 h; further: on the % scale 0 is the no-effect control and ±100 the full control effect; nearly all actives have a fitted effect of over 55% in size
#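 ATXN2-luciferase reporter cells (luciferase flanked by upstream and downstream ATXN2 gene portions) were treated 24 h at 37 °C with compounds at up to 57 uM. SteadyGlo luminescence gave expression; GF-AFC fluorescence gave viability.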
# TGFb inhibitor = inhibitors of TGF-b signaling | 410,000 compounds, 1.2% hits | AID 588855 | Potency, µM (highest dose often 46.1 µM), inactives show top-dose activity, negative = inhibition, hits mostly inhibitors | HepG2 CAGA-GFP TGF-b/SMAD3 reporter, GFP fluorescence, 18 h; TGF-beta stimulated, 500 pg/mL final; further: on the % scale 0 is the no-effect control and ±100 the full control effect; nearly all actives have a fitted effect of over 65% in size
#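 HEPG2 CAGA-GFP cells (1000/well, DMEM with 1% FBS) were pre-incubated 2 h at 37 degrees C, given compound by pin tool, then stimulated with TGF-beta at 500 pg/mL final for 18 h before per-cell GFP fluorescence imaging.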
# Active calls of the source: *; i = inactive; ? = inconclusive; / = no result given; ! = a repeat was not active; [ ] = another dose, or the depositor's remark. The call rests on the fitted dose curve; in most records, active means well fitted curve in the direction sought with a large enough effect; inconclusive means small, poorly fitted or top-dose-only effect, or another doubt; inactive means no such curve, though single readings can be large; an effect the other way counts as inactive or inconclusive. Potency means the concentration at half of the fitted maximal effect.
SMILES,HepG2 viability,S2 tox,12-LOX inh,ATXN2 expr inh,TGFb inhibitor
CC(C)C(=O)NC(=S)Nc1ccc(NC(=O)c2cccc(Cl)c2)cc1,/,/,16µM*,/,/
CCN(CC)C(=O)Cn1c(=O)n(CCCCCC(=O)NCc2ccccc2)c(=O)c2sccc21,3%,i,-16%,-3%,3%
COc1cc(N(C)C)ccc1C=c1c2ccccc2n2c1cc(-c1ccccc1)[n+]2C,-61%,12µM*,?,12µM*,3.5µM*
CCCn1nnnc1NC(=O)c1ccc2ccccc2c1,13µM*,?,-13%,?,-2%
CC(=O)C1=C(O)C(=O)N(c2cccc(Br)c2)C1c1ccc(Br)cc1 (stereo not given),-3%,i,?,-2%,-1%
CCc1nnc(NC(=O)C2CCN(c3ncnc4sc(C)c(C)c34)CC2)s1,-1%,i,282%,?,11%
O=C1NC(C(=O)O)=CC(c2ccc([N+](=O)[O-])cc2)N1 (stereo not given),-18%,i,?,/,-10%
Cc1c(N=Nc2c(-c3ccc([N+](=O)[O-])cc3)[nH]n(C(N)=S)c2=O)cccc1[N+](=O)[O-],-23%,?,?,?,8.9µM*
Cc1cccnc1Nc1nc(-c2ccc(O)c(O)c2)cs1,-33%,?,2.8µM*,2%,?
CC(=O)Nc1ccc(-c2cc(N)n(-c3ccccc3)n2)cc1,-5%,i,-18%,12%,-1%
CC(C)Oc1cc(F)ccc1-c1cc(C(=O)Nc2cccc(C(F)(F)F)c2)[nH]n1,-38%,28µM*,-3%,?,?
Clc1cccc(-c2nc(-c3ccccn3)no2)c1,-36%,i,1%,13µM*,?
CCc1ccc(C2CC(=O)N3CN(c4ccccc4)CSC3=C2C#N)cc1 (stereo not given),-12%,i,?,-9%,-5%
CN(CCC1CCCCO1)C(=O)c1cc(COc2ccc(F)cc2F)on1 (stereo not given),-60%,i,-10%,2%,-6%
CN1/C(=C\C(=O)CN2CCN(C(c3ccccc3)c3ccccc3)CC2)C(C)(C)c2ccccc21,/,/,10µM*,/,/
Cc1nc2n(c(=O)c1C)CN(CCN1CCOCC1)CN2c1ccc(Oc2ccccc2)cc1,/,/,-2%,/,/
Cc1cc(C(=O)Cn2cnc3c2c(=O)n(C)c(=O)n3C)c(C)n1CC1CCCO1 (stereo not given),/,/,4%,/,/
CCc1c(C)sc(NC(=O)c2c(F)cccc2F)c1C#N,/,/,-7%,/,/
COc1cccc2c(N/N=C/c3ccc(O)c(O)c3)cc(C)nc12,-27%,i,20µM*,20%,-21%
CC(C)C(C)(C#N)NC(=O)CSc1n[nH]c(-c2ccc(Br)cc2)n1 (stereo not given),/,/,-26%,/,/
C#CCOc1c(I)cc(/C=C2/NC(=O)NC2=O)cc1OCC,/,/,16%,/,/
O=C(Nc1ccc(C(F)(F)F)cc1)C1CCCN(S(=O)(=O)c2cccc3cccnc23)C1 (stereo not given),-34%,i,-10%,6%,11µM*
CCc1ccccc1-n1c(SCC(=O)Nc2ccc(C)cc2)nc2n[nH]c(C)c2c1=N,-42%,/,-7%,/,0%
CC(C)N(CC(N)=O)Cc1cccc2cccnc12,/,/,-2%,/,/
N#CC(C#N)=C(N)/C(C#N)=C/c1cc(O)c(O)c(O)c1,-5%,i,5µM*!,-14%,-1%
SMILES,HepG2 viability,S2 tox,12-LOX inh,ATXN2 expr inh,TGFb inhibitor
Oc1cccc(C(Nc2ccccn2)c2ccc3cccnc3c2O)c1Cl (stereo not given),-49%,?,?,8.9µM*,?
O=c1c(-c2ccco2)nc2ccccc2n1/C=C(/c1ccc(C(F)(F)F)cc1)n1c(=O)[nH]c2ccccc21,/,/,16µM*,/,/
Oc1c(C(Nc2cccnc2)c2ccc(C(F)(F)F)cc2)ccc2cccnc12 (stereo not given),-48%,/,/,/,?
Cc1ccc(CN2C(=O)C(O)(c3c[nH]c4ccccc34)c3cc(Cl)ccc32)cc1 (stereo not given),13µM*,i,?,?,2.8µM*
CN(Cc1ccc(C(F)(F)F)cc1)C(=O)c1ccc(CNC(N)=O)cc1,/,/,-27%,/,/
O=C(CNC(=O)c1ccncc1)N/N=C/c1cc(Br)ccc1O,-1%,?,-3%,?,?
N=C(N)c1ccc(OCc2ccncc2)cc1,/,/,8.9µM*,/,/
Cc1cc(=O)oc2cc(NC(=O)Cc3ccccc3Cl)ccc12,/,/,-14%,/,/
CCOC(=O)C1=CN(Cc2cccc(F)c2)S(=O)(=O)NC1c1ccc2ccccc2c1 (stereo not given),-11%,i,-13%,-15%,13µM*
CC(C)Oc1ccc(C(=O)Nc2nc3ccccc3[nH]2)cc1,-21%,i,-1%,4.5µM*,2%
S=C(NCCCc1cnc[nH]1)NCCCN(CCc1ccccc1)c1ccc(Br)cn1,-53%,/,/,/,?
Cc1ccc(S(=O)(=O)N(CC(=O)N2CCN(C)CC2)Cc2ccc(Cl)cc2)cc1,/,/,-28%,/,/
COc1cc(OC)c(S(=O)(=O)Nc2ccc(C)cn2)cc1NC(C)=O,10µM*,i,1%,10%,-13%
Cc1ccnc(NC(=O)c2ccc(OCC3CCCO3)cc2)c1 (stereo not given),-53%,i,-28%,5.6µM*,2%
Cc1ccccc1Sc1ncnc2onc(C)c12,-2%,i,93%,-10%,?
CSc1ccccc1NC(C)=O,/,/,-15%,/,/
COc1cc(C2(c3ccc(O)c(OC)c3)C(=O)Nc3c(Br)cc(Br)cc32)ccc1O,-95%,?,123%,/,25µM*
O=C(Nc1ccc(N2CCN(C(=O)c3ccco3)CC2)c(Cl)c1)c1cc2ccccc2o1,-13%,/,4%,20µM*,1%
CN(C)Cc1nc(SCC(=O)Nc2ccc(I)cc2)c2ccccc2n1,/,/,-28%,/,/
CCC(=O)N1CCN(c2ccc(NC(=O)c3cc4ccccc4cc3OC)cc2Cl)CC1,/,/,0%,/,/
O=C1c2cccc(OCc3ccc(F)cc3)c2CCN1Cc1ccccc1,-36%,i,0%,-18%,18µM*
COc1cccc(NC(=S)N/N=C2\CC3CCC2(C)C3(C)C)c1 (stereo not given),-14%,i,35µM*,64%,-19%
Cc1ccccc1C(=O)NNC(=S)Nc1cccc(C(F)(F)F)c1,10µM*,i,?,?,?
O=S(=O)(Nc1nc2ccccc2nc1Nc1ccc(F)cc1)c1cccc2nsnc12,/,/,1%,/,/
CCN1C(=O)c2ccccc2Sc2ccc(NC(=O)c3ccc(Cl)cc3)cc21,0%,i,-4%,2%,-34%
COc1ccc(CC(N)c2csc(NC(=O)Nc3ccccc3Cc3ccccc3)n2)cc1 (stereo not given),22µM*,?,?,?,?
Oc1c(C(Nc2ccccn2)c2ccccc2)ccc2cccnc12 (stereo not given),-31%,/,/,/,-19%
N=c1n(CCN2CCCCC2)c2ccccc2n1CC(O)COc1ccc(Cl)cc1Cl (stereo not given),10µM*,/,?,/,7.1µM*
Cc1nonc1CN(C)C(=O)CC(c1ccccc1)c1cccc(Cl)c1 (stereo not given),/,/,27%,/,/
